# Only some compounds are listed: those with a hit (about 2.8% of all), similar ones and a draw of the others.
# WRN helicase inh – qHTS for Inhibitors of WRN Helicase. Bifunctional 3'-5' exonuclease/ATP-dependent helicase WRN (Homo sapiens), Q14191. WRN helicase unwinding, fluorescent forked duplex, kinetic. Potency, µM (highest dose often 114 µM), for inactives: at the highest dose activity change, negative = inhibition, actives largely listed as inhibitors. actives 0.46% (n = 360,000). AID 651768, 2012; also: potency is read from the fitted curve at half-maximal effect; % is scaled to controls: 0 for no effect and ±100 for the full control effect; nearly all actives have a fitted effect of over 55% in size
#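 WRN at 20 nM final preincubated with compound 15 min at room temperature; reaction started with 100 nM fluorophore/quencher forked duplex oligonucleotide and 2 mM ATP final. Unwinding followed kinetically by red fluorescence (ex 525, em 598 nm).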
# POLB inh – qHTS Assay for Inhibitors of DNA Polymerase Beta. P06746. Pol beta primer extension/strand displacement, fluorescence kinetic. Potency, µM (top dose mostly 114 µM), for inactives: at the highest dose activity change, negative = inhibition, actives largely listed as inhibitors. actives 1.3% (n = 340,000). AID 485314, 2010; also: potency is read from the fitted curve at half-maximal effect; % is scaled to controls: 0 for no effect and ±100 for the full control effect
#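 Pol beta (10 nM) was preincubated with compound for 15 min at room temperature. The reaction was then started with 50 nM substrate and read immediately and after a further 10 min at room temperature.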
# POLH inh – qHTS for Inhibitors of Polymerase Eta; AID 588591, 2011; DNA polymerase eta (Homo sapiens), Q9Y253; actives 1.2% (n = 390,000); recombinant Pol eta, fluorescent DNA replication assay; Potency, µM (highest dose often 114 µM), for the others: at the top dose activity change, negative = inhibition, actives largely listed as inhibitors; also: potency is read from the fitted curve at half-maximal effect; % is scaled to controls: 0 for no effect and ±100 for the full control effect
#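 Fluorescent replication assay: 50 nM final substrate added after a 15 min room-temperature compound preincubation with 10 nM enzyme. Signal taken at 0 min and again at 10 min.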
# Pol iota inh – qHTS for Inhibitors of Polymerase Iota; Pol iota fluorescent replication assay, 10 min; Potency, µM (titrated, usually from 115 µM), without a hit: top-dose activity, negative = inhibition, usual class: inhibitors; actives 1% (n = 390,000); AID 588590, 2011; also: potency is read from the fitted curve at half-maximal effect
#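 Fluorescent replication assay read twice, at 0 min and 10 min after adding 50 nM (final) substrate. Enzyme (10 nM) and compounds were first incubated 15 min at room temperature; enzyme-free buffer wells were negative controls.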
# POLK inh – qHTS for Inhibitors of Polymerase Kappa | purified Pol kappa, fluorescent DNA synthesis assay, 10 min | Potency, µM (titrated, usually from 107 µM), for the others: at the top dose activity, negative = inhibition, usual class: inhibitors | actives 0.53% (n = 400,000) | AID 588579, 2011; also: potency is read from the fitted curve at half-maximal effect; % is scaled to controls: 0 for no effect and ±100 for the full control effect
# Target sequence (Q9UBT6 whole entry, looked up): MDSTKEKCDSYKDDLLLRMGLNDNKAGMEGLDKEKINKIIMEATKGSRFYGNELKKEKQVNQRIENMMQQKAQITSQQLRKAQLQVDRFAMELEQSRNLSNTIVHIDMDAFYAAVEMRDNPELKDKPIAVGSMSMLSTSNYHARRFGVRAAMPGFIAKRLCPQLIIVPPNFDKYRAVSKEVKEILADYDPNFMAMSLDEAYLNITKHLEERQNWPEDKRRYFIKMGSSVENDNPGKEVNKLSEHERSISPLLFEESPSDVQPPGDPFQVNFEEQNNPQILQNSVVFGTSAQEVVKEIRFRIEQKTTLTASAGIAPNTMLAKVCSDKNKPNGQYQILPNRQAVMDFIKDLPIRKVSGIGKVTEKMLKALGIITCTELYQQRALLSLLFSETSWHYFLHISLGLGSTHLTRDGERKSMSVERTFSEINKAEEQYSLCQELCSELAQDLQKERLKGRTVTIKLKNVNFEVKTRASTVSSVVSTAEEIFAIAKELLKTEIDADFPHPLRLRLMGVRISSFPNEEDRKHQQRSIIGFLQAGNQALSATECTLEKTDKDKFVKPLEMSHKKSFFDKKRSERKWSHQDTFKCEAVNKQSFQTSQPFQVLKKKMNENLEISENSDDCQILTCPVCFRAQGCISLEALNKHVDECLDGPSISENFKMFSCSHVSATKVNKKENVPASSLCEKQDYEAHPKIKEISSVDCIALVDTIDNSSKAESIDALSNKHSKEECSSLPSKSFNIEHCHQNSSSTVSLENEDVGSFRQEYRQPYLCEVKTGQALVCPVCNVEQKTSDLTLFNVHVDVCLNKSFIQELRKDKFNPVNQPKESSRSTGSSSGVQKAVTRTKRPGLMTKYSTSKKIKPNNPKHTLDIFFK
#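 Inhibition of 10 nM Pol kappa is measured by a fluorescent read-out at 0 and 10 min following addition of 50 nM substrate (final), with a 15-min room-temperature compound preincubation.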
# PI5P4K alpha inh – qHTS for Inhibitors of phosphatidylinositol 5-phosphate 4-kinase (PI5P4K); Phosphatidylinositol 5-phosphate 4-kinase type-2 alpha (Homo sapiens), P48426; max response, %; AID 652105, 2013; PI5P4Kalpha enzyme, ADP-Glo luminescence, 60 min; stronger effect = lower value; actives 1.2% (n = 330,000); active = max response of -50% or lower; inconclusive = between -30% and -50%; inactive = -30% or higher; also: value at the top dose of about 77 µM; % is scaled to controls: 0 for no effect and ±100 for the full control effect
#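 Human PI5P4Kalpha with substrate in 0.038 M HEPES pH 7.4, 0.28 mM EGTA, 0.1% CHAPS, 5% DMSO; reaction started with 5 microM ATP (final), 60 min at room temperature. ADP formed read by ADP-Glo luminescence.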
# Active calls of the source: *; u = inconclusive; x = no result given; ! = not active in a repeat; [ ] = remark or other dose. Unless noted, calls follow the shape of the dose curve; as a rule, active = well fitted curve in the direction sought with a large enough effect; inconclusive = small, poorly fitted or top-dose-only effect, or another doubt; inactive = no such curve, though single readings can be large; an effect the other way counts as inactive or inconclusive.
SMILES,WRN helicase inh,POLB inh,POLH inh,Pol iota inh,POLK inh,PI5P4K alpha inh
COc1cc(-c2noc(-c3ccc(N4CCCCC4)c([N+](=O)[O-])c3)n2)cc(OC)c1OC,x,45µM*,-20%,-28%,-31%,x
Cc1ccc2c(c1)C(=O)C(=O)N2Cc1ccc(OCCC(C)C)cc1,x,2%,u,-21%,-23%,x
COc1ncc2nc(CCc3ccccc3)c(=O)n(Cc3cccs3)c2n1,x,x,x,x,0%[60.1 µM],x
COc1ccc(OC)c(CCNC(=O)Cn2sc3nc(C)cc(C)c3c2=O)c1,x,5%,x,x,x,x
COc1ccc(C(NC(=O)/C=C/c2ccco2)c2ccc(OC)cc2)cc1,-17%,16µM*,u,u,-7%,-28
COc1ccccc1NC(=O)Cn1c(=O)n(CC2CCC(C(=O)NCCc3ccccc3)CC2)c(=O)c2ccccc21 (stereo not given),x,-2%,3%,11%,5%,x
COc1ccc(OCC(=O)OCc2cc(=O)n3nc(C4CCCCC4)sc3n2)cc1,x,45µM*,-28%,u,-27%,x
CCS(=O)(=O)c1ccc2oc(Nc3ccc(OC)cc3)nc2c1,-14%,-11%,-25%,29%,-2%,-1
CC1(C)CC(=O)C2=C(C1)NC(=S)C(C#N)C21CCCCC1 (stereo not given),4%,31%,-12%,32%,4%,-62*
CCOC(=O)C1=C(C)NC(=O)NC1c1ccco1 (stereo not given),-35%,35µM*,79µM*,45µM*,u,x
Cc1ccc(/C=N/NC(=O)NC2CCCCC2)o1,1%,-1%,6%,3%,-5%,-1
N#Cc1cc(-c2cccc(Cl)c2)c[nH]c1=O,-5%,10%,-9%,-2%,-16%,-6
CC(=O)c1c(C)[nH]c(C(=O)OCC(=O)c2c[nH]c3ccccc23)c1C,8%,x,1%,79µM*,-6%,-1
COc1ccc(/C=C(/C(=O)N2CCCCC2C(=O)O)c2ccc(OC)c(OC)c2)cc1 (stereo not given),-13%,x,-1%,79µM*,4%,2
CC1(c2nnc(Cc3ccccc3)o2)CC(c2ccccc2[N+](=O)[O-])=NO1 (stereo not given),8%,x,-6%,-6%,9%,-51*
COc1cc2c(NC3CCN(C)CC3)nc(N3CCCN(C)CC3)nc2cc1OCc1ccccc1,x,x,x,-1%,-7%,x
Cc1ccc(C)c(C(=O)Cn2ncc(Cl)c(Cl)c2=O)c1,-8%,4%,-11%,-6%,-17%,-4
O=C(C#Cc1ccccc1)c1cccc([N+](=O)[O-])c1,18µM*,-19%,-16%,u,1%,5
CC(C)(C)NC(=O)C(c1ccncc1)n1c(=O)c(-c2ccco2)nc2ccccc21 (stereo not given),7%,x,x,x,x,-18
Cc1ccc(/C=C(\C#N)C(=O)Nc2cccc(Br)c2)o1,x,31%,x,-15%,-23%,x
COc1ccc(/C=N/Nc2nnc(C)n2N)cc1OC,-6%[11.6 µM],-27%,-17%,11µM*,-21%,0
Cc1ccc(Cn2c(=O)c3cccnc3n(CC(=O)Nc3cccc(C(F)(F)F)c3)c2=O)cc1,0%,-125%,u,89µM*!,-30%,8
Cc1cc(C(=O)Cn2ncc(Cl)c(Cl)c2=O)c(C)n1CC(F)(F)F,-24%,-4%,22µM*,u,-31%,-56*
O=c1c(O)c(-c2ccc(O)cc2O)oc2cc(O)cc(O)c12,x,4.5µM*,7.9µM*,4µM*,4.2µM*,x
CC1=CC2=NC(=O)/C(=C\c3cc(C)n(-c4ccc(F)cc4)c3C)C(=N)N2O1,-2%,2%,-7%,18%,-7%,-6
SMILES,WRN helicase inh,POLB inh,POLH inh,Pol iota inh,POLK inh,PI5P4K alpha inh
Nc1c(-c2nc(-c3ccccc3)no2)nnn1CC(=O)Nc1ccccc1,x,u,x,u,7%,x
COc1cc(OC)c(NC(=O)Cn2cnc3c(nc4n3CCCCC4)c2=O)cc1Cl,x,5%,3%,-4%,-2%,x
Nc1nc(-c2cc(O)ccc2[N+](=O)[O-])cc(-c2ccccc2)c1[N+](=O)[O-],-13%[11.6 µM],-9%,89µM*,u,-5%,-26
Cc1c(C(=O)Nc2nc(-c3ccccn3)cs2)oc2ccccc12,-8%,x,u,u,u,-59*
CCc1ccc(NS(=O)(=O)c2ccc3[nH]cc(C(=O)N4CCc5ccccc54)c(=O)c3c2)cc1,-19%,18µM*,u,-65%,u,-22
COC(=O)c1scc(-c2ccc(C)cc2)c1S(=O)(=O)N1CCN(c2ccccc2)CC1,x,2%,-4%,-9%,3%,x
Cc1ccc2nc(NCc3ccco3)c(C=NCc3ccco3)c(=O)n2c1,-13%,28µM*,-6%,1%,-14%,x
COc1ccc(C2=CC3=C(Br)C(=O)C(C)(OC(=O)c4ccco4)C(=O)C3=CO2)cc1 (stereo not given),45µM*,20µM*,u,18µM*,79µM*,-74*
O=C1CC(C(=O)Nc2ccc(O)c(C(=O)O)c2)C(c2ccccc2)O1 (stereo not given),-15%[57.1 µM],-10%,50µM*,u,-14%,x
Cc1ccc(/C=C/C(=O)Nc2nnc(SCc3ccc(C#N)cc3)s2)o1,u,21%,u,40µM*,u,-72*
C(=C\n1nnc2ccccc21)/c1ccc[nH]1,u,x,50µM*,u,25µM*,-77*
CC(=O)c1c(C)[nH]c(C(=O)COc2ccc3ccc(=O)oc3c2)c1C,5%[11.6 µM],x,35µM*,u,-34%,3
O=c1[nH]c(C2CC2)nc2sc3c(c12)CCCC3,1%,u,-24%,16%,-5%,3
COCCNC(=O)C(c1ccc(C)o1)N(CC1CCCO1)C(=O)Cn1nnc2ccccc21 (stereo not given),5%,-2%,-5%,8%,-1%,0
C[N+](C)(C)CCC(=O)c1cccc2ccccc12,x,u,-9%[57.1 µM],-10%[58.9 µM],6%[19.4 µM],x
CC(C)(Oc1ccc(-c2ccco2)cc1)C(=O)O,x,40µM*,x,x,x,x
O=C(Cc1n[nH]c(=O)[nH]c1=O)N/N=C/c1cccc(Cl)c1,-6%,0%,-15%,89µM*,u,2
O=C(CSc1nnnn1-c1ccccc1)NC(=O)NCc1ccco1,-20%[11.6 µM],40µM*,8.9µM*,20µM*,u,-60*
Cc1ccc(N2CCN(C(=O)CCS(=O)(=O)c3cc4c(cc3Cl)NC(=O)CO4)CC2)c(C)c1,x,-10%,-23%,11%,-5%,x
CC1(C)C=Cc2c(ccc3c2OC[C@H](c2ccc(O)cc2O)C3)O1,-17%,x,-13%,6%,-4%,23
